Screening results (PubChem BioAssay)
Sm TGR block = blocks Schistosoma mansoni thioredoxin glutathione reductase; purified TGR, DTNB reduction, TNB absorbance 405 nm; Potency, µM (highest dose often 114 µM), for the others: top-dose activity change, negative = inhibition, actives largely listed as inhibitors; 360,000 compounds, 3% hits; also: potency is read from the fitted curve at half-maximal effect; nearly all actives have a fitted effect of over 60% in size
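Kinetic colorimetric format: TGR-catalysed, NADPH-driven DTNB reduction monitored via TNB absorbance. Enzyme dispensed at 20 nM; compound exposure 15 min at room temperature before reaction start.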
VACV Venus inh = vaccinia inhibition (Venus reporter); Vaccinia virus Venus reporter expression, fluorescence; Potency, µM (highest dose often 36.5 µM), without a hit: at the top dose activity change, negative = inhibition, most hits filed as inhibitors; 330,000 compounds, 0.46% hits; AID 720580; calls by dose curve; tested in A549 cells; also: potency is read from the fitted curve at half-maximal effect; nearly all actives have a fitted effect of over 30% in size
HCV inh = HCV inhibition | AID 651820 | 340,000 compounds, 3.4% hits | Potency, µM (top dose mostly 41.8 µM), for inactives: at the top dose activity change, negative = inhibition, hits mostly inhibitors | Huh7.5.1 HCVcc-Cre infection, luciferase reporter, 44 h; also: potency is read from the fitted curve at half-maximal effect
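After 44 h co-culture of compound, cells and HCVcc-Cre (~0.5 moi), substrate is added for 15 min at room temperature and luciferase measured over 15 sec. Cells were seeded at 1,000/well and pre-cultured 4 h.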
FMDV inh = antivirals against foot and mouth disease virus; 410,000 compounds, 1.2% hits; Potency, µM (series often up to 57.9 µM), without a hit: at the highest dose activity change, negative = inhibition, usual class: inhibitors; FMDV antiviral cell-based qHTS; calls by dose curve; tested in HEK293T cells; also: read-out not given here; potency is read from the fitted curve at half-maximal effect; nearly all actives have a fitted effect of over 45% in size
VACV mCherry inh = inhibitors of vaccinia virus infection (mCherry reporter signal) | Vaccinia virus mCherry reporter infection, fluorescence | Potency, µM (series often up to 36.5 µM), for the others: top-dose activity change, negative = inhibition, actives largely listed as inhibitors | 310,000 compounds, 0.63% hits | AID 720579; calls by dose curve; tested in A549 cells; also: potency is read from the fitted curve at half-maximal effect; nearly all actives have a fitted effect of over 35% in size
HCMV antiviral = inhibitors of human cytomegalovirus. HFF cells, HCMV-luciferase reporter, 72 h; hits give low values. activity change, negative = inhibition, % at 57.5 µM. 410,000 compounds, 4.5% hits. AID 1259415; in the data active = activity change below about -60%; inconclusive = no clear call, values can overlap the other calls; inactive = above about -39%
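Two compound doses tested in HFFs infected with HCMV-luciferase, MOI 1 PFU/cell, 72 h at 37C. Lysate luminescence read with OneGlo; data normalized against buffer-only and 10uM Salinomycin inhibitor controls.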
* hit, by the source's call; i = inactive; u = inconclusive; x = no result given; [ ] = remark or other dose. Most compounds without a hit are left out; they make up all but 9.3% or so of the library. Unless noted, calls follow the shape of the dose curve; as a rule, active = well fitted curve in the direction sought with a large enough effect; inconclusive = small, poorly fitted or top-dose-only effect, or another doubt; inactive = no such curve, though single readings can be large; an effect the other way counts as inactive or inconclusive. % is scaled to controls: 0 for no effect and ±100 for the full control effect.

SMILES | Sm TGR block | VACV Venus inh | HCV inh | FMDV inh | VACV mCherry inh | HCMV antiviral
COc1ccc(C(O)(CCN2CCCCC2)C2CCCCC2)cc1 (centres undefined) | 1.41µM* | -11.1% | -27.5% | -13.5% | -12.7% | u
CO/N=C/NC(=O)NOCc1c(Cl)cccc1Cl | 5.0% | -19.5% | -11.0% | 0.0% | x | -104.0*
CCN(CC)C(=O)CSc1nc2cc3c(cc2c(=O)n1Cc1ccco1)OCO3 | -1.1% | -9.1% | 10µM* | -5.3% | i | 16.8
O=C(Nc1ccc2c(c1)OCO2)C1CC(=O)N(CCc2ccccc2)C1 (centres undefined) | u | -0.4% | 0.4% | 41.0% | 5.6% | -0.2
CC1CN(C(C)C(=O)NNC(=O)c2ccc(F)cc2)CC(C)O1 (centres undefined) | x | 5.7% | 15.9% | 20.7% | -7.2% | -23.3
O=C1OCC=C1NNC(=O)c1cccnc1 | 39.8µM* | 1.1% | 18.1% | 13.1% | i | -35.1
CCC1CCc2c(sc(NC(=O)c3ccoc3C)c2C(N)=O)C1 (centres undefined) | -17.1% | u | 5.01µM* | 3.9% | u | 24.6
CN(C)/C=C(/C(=O)c1ccc(Cl)c(Cl)c1)S(C)(=O)=O | 0.5% | -14.2% | 18.7% | -12.7% | i | -4.4
COc1cc(-n2c(N)c(C(=O)NCc3ccco3)c3nc4ccccc4nc32)cc(OC)c1OC | 25.1µM* | x | -21.6% | -12.8% | x | -39.2
O=S(=O)(c1ccc(Cl)cc1)c1cnc2ccccc2n1 | u | -3.8% | u | 25.1µM* | -9.2% | -31.7
Cc1ccc(S(=O)(=O)N2CCCCC2)cc1NC(=O)c1cc2ccccc2o1 | 1.4% | x | 22.4µM* | -20.1% | x | -4.0
COc1ccc(C(c2nnnn2-c2ccc(OC)cc2)N2CCC(n3c(=O)[nH]c4ccccc43)CC2)cc1 (centres undefined) | x | -14.0% | x | u | -25.5% | -60.7*
COc1ccc(-c2noc(CCC(=O)N3CCN(c4ccccc4Br)CC3)n2)cc1 | x | -11.6% | -40.7% | -10.5% | -14.5% | -5.2
COc1ccc(C2=NC3(CCCCCC3)N(CC(=O)Nc3cccc(Cl)c3)C2=O)cc1 | -1.0% | -21.8% | x | u | -25.7% | -90.6*
O=C1NC(=O)C2(CCCc3ccc(N(CCCl)CCCl)cc32)N1 (centres undefined) | x | -14.7% | u | -23.3% | -27.7% | -80.6*
COc1ccc(S(=O)(=O)N2CCOCC2)cc1NC(=O)c1cc2c(s1)CCCC2 | -8.7% | -3.5% | 4.7% | 23.2% | -17.3% | -68.8*
CCC(C)(C)NC(=O)C(c1ccc(F)cc1)N(Cc1ccco1)C(=O)c1cnccn1 (centres undefined) | 0.0% | -7.6% | 5.3% | x | -10.7% | -1.4
O=C1C(Cl)=C(N2CCN(c3ccccc3[N+](=O)[O-])CC2)C(=O)c2ccccc21 | 1.58µM* | -2.2% | u | u | u | u
CCc1nn(CC(=O)NCCCN(Cc2ccccc2)C(C)C)c(=O)c2cc3sccc3n12 | 1.1% | -9.4% | u | 5.7% | -14.9% | -63.5*
CC1(C)OC(=O)C(=NNc2ccccc2)C(=O)O1 | 0.0% | -13.9% | 11.9% | 23.0% | -12.5% | -4.4
COc1ccc(N2CCN(C(=O)c3ccc(CNS(=O)(=O)c4cc(C)ccc4C)cc3)CC2)cc1 | -3.4% | -22.8% | u | u | -10.3% | u
CSCCC(NC(=O)c1ccccc1Cl)C(=O)NCC1COc2ccccc2O1 (centres undefined) | 0.6% | -7.9% | 5.9% | -11.8% | -19.2% | -31.4
Cc1cc(C)c(C(=O)CSc2nnc(N)s2)cc1C | 4.2% | -0.4% | -25.0% | 6.0% | -0.1% | 7.9
CCOC1=C2[C@H](c3ccccc3Cl)N(S(=O)(=O)c3ccc(C)cc3)C[C@H]2C(C#N)(C#N)C(C#N)(C#N)C1 | x | 0.7% | x | u | 4.0% | 6.7
CCC(=O)C1=C(c2ccc(F)cc2)N(C(=O)CC)n2cnnc2S1 | u | -4.4%[7.34 µM] | x | -5.9% | -12.9%[7.34 µM] | -81.7*
SMILES | Sm TGR block | VACV Venus inh | HCV inh | FMDV inh | VACV mCherry inh | HCMV antiviral
Cc1ccc(-c2nnc(N3CCN(S(C)(=O)=O)CC3)c3ccccc23)cc1 | -10.3% | -27.6% | -12.1% | u | -16.4% | -25.8
NC(N)=NC(N)=Nc1ccc(SC(F)(F)F)cc1 | 5.8% | -19.4% | 11.2µM* | -2.3% | -21.7% | -16.8
C=C1C(=O)[C@]23C[C@H]1CCC2[C@@]1(C)C(C[C@@H]3O)[C@](C)(C(=O)O)C[C@H](O)[C@@H]1O (some centres undefined) | x | 1.0% | x | -11.1% | 12.8% | -14.1
O=C(Nc1cccc(S(=O)(=O)N2CCOCC2)c1)c1ccc2c(=O)n3c(nc2c1)CCCCC3 | -32.3% | u | 7.08µM* | u | u | -84.0*
Cc1ccc(C(C)NC(=S)NCc2ccc(F)cc2)cc1C (centres undefined) | 1.8% | x | u | 2.1% | x | -82.4*
O=C(O)c1ccc(-n2ncc(Cl)c(Cl)c2=O)cc1 | x | -14.0% | x | u | -0.3% | x
O=C(CSc1ccc2nnc(-c3cccnc3)n2n1)NCc1ccco1 | 31.6µM* | 3.1% | -0.3% | -24.6% | -14.8% | 47.3
CCCN(CCC)CCNC(=O)c1cc(Sc2ccc(Cl)cc2)nc2ccccc12 | 8.5% | -21.8% | x | -24.8% | u | 15.1
COCCn1c(SCC(=O)Nc2ccc(NC(=O)c3ccco3)c(OC)c2)nc2ccccc2c1=O | -16.0% | -23.1% | u | x | -26.3% | u
COC(=O)C(NC(=O)CN1C(=O)c2ccccc2C1=O)c1ccc(O)c(OC)c1 (centres undefined) | 2.7% | x | 6.9% | -8.7% | x | 4.1
Cc1ccc(S(=O)(=O)N(C)C)cc1-n1c(SCC(=O)Nc2ccccc2)nc2ccccc2c1=O | -4.7% | -4.0% | u | -21.3% | -13.7% | -71.8*
Cc1cc(=O)oc2c(C)c(OCC(=O)NCC3CCC(C(=O)O)CC3)ccc12 (centres undefined) | 0.5% | -3.2% | 16.1% | 10.5% | -1.1% | 3.7
Cc1cc(C(=O)CN2C(=O)c3ccccc3S2(=O)=O)c(C)n1CC1CCCO1 (centres undefined) | -29.8% | -6.5% | -13.1% | 0.282µM* | -5.6% | -100.1*
Cc1ccc(-n2nc(C)cc2NC(=O)COc2cc(C)cc3oc(=O)c4c(c23)CCC4)cc1 | 3.9% | x | 7.08µM* | -21.4% | x | 7.2
C=C1C(=O)[C@]23C[C@H]1CC[C@H]2[C@]1(C)[C@@H](OC(C)=O)CC[C@@](C)(C(=O)OC)[C@H]1C[C@@H]3OC(C)=O | x | u | x | 11.2µM* | u | -100.0*
COc1cccc(NC(=O)CN2C(=O)C(c3ccc(C)cc3)=NC23CCCCCC3)c1 | 5.3% | -8.8% | u | u | -7.1% | u
Cc1cc2cc(C(c3nnnn3Cc3ccco3)N3CCc4ccccc43)c(=O)[nH]c2cc1C (centres undefined) | u | -16.4% | u | -20.0% | -24.5% | -21.6
COc1ccc(CCNC(=O)c2nnn(-c3ccc4c(c3)OCCO4)c2N)cc1OC | 2.1% | x | u | 3.55µM* | x | -75.3*
CCOC(=O)C1=C(N)N(c2ccccc2)C2=C(C(=O)CCC2)C1c1cccnc1 (centres undefined) | 2.9% | -2.3% | 9.5% | -15.7% | -2.5% | u
COC(=O)C(NC(=O)c1ccco1)(Nc1ccc(Br)cn1)C(F)(F)F (centres undefined) | -25.2% | -28.6% | 16.4% | -12.3% | x | -0.3
Cc1cccc(NC(=O)C2CC(=O)n3cnnc3S2)c1 (centres undefined) | 0.398µM* | 3.4% | 1.1% | 10.6% | -8.8% | 2.6
COc1ccc(NC(=S)NC2CCCCCC2)c(OC)c1 | 8.4% | -4.2% | u | -0.2% | -22.2% | -77.2*
N/C(=N\OC(=O)CC1CCCCC1)c1ccc(Cl)cc1 | -8.6% | 0.7% | 14.2% | 61.3% | -11.2% | 11.1
